Assay results reported in PubChem BioAssay (NCATS).
Records with an inconclusive call do not appear. Unmarked numbers belong to inactive results. The source made the active and inactive calls. The call rests on the fitted dose curve; in most records, active means well fitted curve in the direction sought with a large enough effect; inconclusive means small, poorly fitted or top-dose-only effect, or another doubt; inactive means no such curve, though single readings can be large; an effect the other way counts as inactive or inconclusive.

Tests used:
[1] = Quantitative High-Throughput drug screen in 47 multiple myeloma cell lines against the NCATS MIPE library collection: KMS12PE_JCRB cell viability assay (AID 1918972); further: nearly all actives have a fitted effect of over 30% in size; further: potency means the concentration at half of the fitted maximal effect;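 on viability: 100% = DMSO only wells and 0% = wells with media alone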
In short: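 Viability readout: CellTiter-Glo luminescence following 5 min room-temperature incubation with reagent. Prior exposure: 48 h, 37C, humidified 5% CO2, 500 cells per well.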

[2] = Quantitative High-Throughput drug screen in 47 multiple myeloma cell lines against the NCATS MIPE library collection: MMM1_PLB cell viability assay (AID 1918976); further: nearly all actives have a fitted effect of over 35% in size; further: potency means the concentration at half of the fitted maximal effect
In short: (§1)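 Cells were exposed to library compounds for 48 hours, after which ATP was measured by CellTiter-Glo. Signal was taken as median relative luminescence units.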

[3] = Quantitative High-Throughput drug screen in 47 multiple myeloma cell lines against the NCATS MIPE library collection: NCIH929_DSMZ cell viability assay (AID 1918978); further: nearly all actives have a fitted effect of over 35% in size; further: potency means the concentration at half of the fitted maximal effect
In short: as §1

[4] = Quantitative High-Throughput drug screen in 47 multiple myeloma cell lines against the NCATS MIPE library collection: OCIMY1_PLB cell viability assay (AID 1918979);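 further: 100% = DMSO-only wells and 0% = cell-free media-only wells; nearly all actives have a fitted effect of over 35% in size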
In short: as §1

[5] = Quantitative High-Throughput drug screen in 47 multiple myeloma cell lines against the NCATS MIPE library collection: LP1_DSMZ cell viability assay (AID 1918982); further: nearly all actives have a fitted effect of over 35% in size; further: potency means the concentration at half of the fitted maximal effect
In short: as §1

[6] = Quantitative High-Throughput drug screen in 47 multiple myeloma cell lines against the NCATS MIPE library collection: KMS28PE_JCRB cell viability assay (AID 1918983); further: nearly all actives have a fitted effect of over 35% in size; further: potency means the concentration at half of the fitted maximal effect
In short: as §1

[7] = Quantitative High-Throughput drug screen in 47 multiple myeloma cell lines against the NCATS MIPE library collection: XG6_PLB cell viability assay (AID 1919865); further: nearly all actives have a fitted effect of over 40% in size; further: potency means the concentration at half of the fitted maximal effect;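 on viability (% of control): 100% = DMSO-only wells and 0% = media-only wells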
In short: as §1

[8] = Quantitative High-Throughput drug screen in 47 multiple myeloma cell lines against the NCATS MIPE library collection: MOLP8_DSMZ cell viability assay (AID 1918977); further: nearly all actives have a fitted effect of over 45% in size; further: potency means the concentration at half of the fitted maximal effect;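 on viability (% of control): 100% = DMSO-only wells and 0% = media-only wells without cells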
In short: as §1

[9] = Quantitative High-Throughput drug screen in 47 multiple myeloma cell lines against the NCATS MIPE library collection: MM1S_ATCC cell viability assay (AID 1918980); further: nearly all actives have a fitted effect of over 45% in size; further: potency means the concentration at half of the fitted maximal effect;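 on viability (% of control): 100% = wells with DMSO only and 0% = wells with media only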
In short: as §1

[10] = Quantitative High-Throughput drug screen in 47 multiple myeloma cell lines against the NCATS MIPE library collection: MM1R_ATCC cell viability assay (AID 1918981); further: nearly all actives have a fitted effect of over 35% in size; further: potency means the concentration at half of the fitted maximal effect
In short: as §1

[11] = Quantitative High-Throughput drug screen in 47 multiple myeloma cell lines against the NCATS MIPE library collection: OCIMY7_PLB cell viability assay (AID 1918987); settings: OCI-MY7 myeloma viability, CellTiter-Glo ATP, 48 h; viability (% of DMSO): at 45.8 µM (top of the series); further: nearly all actives have a fitted effect of over 65% in size; further: potency means the concentration at half of the fitted maximal effect
In short: as §1

[12] = Quantitative High-Throughput drug screen in 47 multiple myeloma cell lines against the NCATS MIPE library collection: OCIMY5_PLB cell viability assay (AID 1918988); further: nearly all actives have a fitted effect of over 65% in size; further: potency means the concentration at half of the fitted maximal effect
In short: as §1

[13] = Quantitative High-Throughput drug screen in 47 multiple myeloma cell lines against the NCATS MIPE library collection: OPM1_PLB cell viability assay (AID 1918989); further: nearly all actives have a fitted effect of over 40% in size; further: potency means the concentration at half of the fitted maximal effect;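 on viability (% of control): 100% = DMSO-only wells and 0% = media-only wells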
In short: as §1

[14] = Quantitative High-Throughput drug screen in 47 multiple myeloma cell lines against the NCATS MIPE library collection: SKMM1_PLB cell viability assay (AID 1919863); settings: SKMM1 myeloma viability, CellTiter-Glo ATP, 48 h; viability: stronger effect = lower value; further: nearly all actives have a fitted effect of over 35% in size; further: potency means the concentration at half of the fitted maximal effect
In short: as §1

[15] = Quantitative High-Throughput drug screen in 47 multiple myeloma cell lines against the NCATS MIPE library collection: L363_DSMZ cell viability assay (AID 1918984); settings: L363 myeloma viability, CellTiter-Glo ATP luminescence, 48 h; viability (% of control): at 45.8 µM (top of the series); further: nearly all actives have a fitted effect of over 40% in size; further: potency means the concentration at half of the fitted maximal effect
In short: as §1

[16] = Quantitative High-Throughput drug screen in 47 multiple myeloma cell lines against the NCATS MIPE library collection: KMS34_JCRB cell viability assay (AID 1918985); further: nearly all actives have a fitted effect of over 40% in size; further: potency means the concentration at half of the fitted maximal effect
In short: as §1

[17] = Quantitative High-Throughput drug screen in 47 multiple myeloma cell lines against the NCATS MIPE library collection: U266_ATCC cell viability assay (AID 1919864)
In short: as §1

SMILES	Potency [1]	Potency [2]	Potency [3]	Potency [4]	Potency [5]	Potency [6]	Potency [7]	Potency [8]	Potency [9]	Potency [10]	Potency [11]	Potency [12]	Potency [13]	viability [14]	Potency [15]	Potency [16]	Potency [17]	Potency [14]
NC(=O)c1ccc(N(C(N)=O)c2c(F)cccc2F)nc1-c1ccc(F)cc1F	inactive	inactive	5.26 µM (active)	inactive	inactive	inactive	1.48 µM (active)	–	–	–	–	–	–	–	–	–	–	–
CC(C)(CO)[C@@H](O)C(=O)NCCC(=O)O	inactive	–	inactive	inactive	inactive	–	20.9 µM (active)	inactive	inactive	inactive	inactive	inactive	inactive	102%	–	–	–	–
CN(C)CCN(Cc1ccc(Cl)cc1)c1ccccn1	inactive	–	10.5 µM (active)	inactive	inactive	5.9 µM (active)	–	–	16.6 µM (active)	inactive	14.8 µM (active)	–	–	–	inactive	inactive	–	–
COc1cc2nccc(Oc3ccc(NC(=O)Nc4ccc(F)cc4F)c(F)c3)c2cc1OC	inactive	0.0935 µM (active)	inactive	–	9.35 µM (active)	6.62 µM (active)	inactive	–	–	2.96 µM (active)	–	1.87 µM (active)	–	–	inactive	–	11.8 µM (active)	–
CCCCC(C=O)NC(=O)C(CC(C)C)NC(=O)OCc1ccccc1 (centres undefined)	inactive	6.62 µM (active)	–	inactive	20.9 µM (active)	23.5 µM (active)	inactive	–	–	–	–	–	–	–	inactive	–	–	–
CN(C)CCCNC(=O)c1ccc(-c2cc(O)c3ncccc3c2)cc1	20.9 µM (active)	11.8 µM (active)	23.5 µM (active)	–	8.33 µM (active)	9.35 µM (active)	–	–	20.9 µM (active)	–	–	20.9 µM (active)	16.6 µM (active)	–	20.9 µM (active)	–	–	14.8 µM (active)
COc1cc2c(cc1OC)CC(=O)N(CCCN(C)C[C@H]1Cc3cc(OC)c(OC)cc31)CC2	20.9 µM (active)	7.43 µM (active)	–	–	–	inactive	inactive	–	16.6 µM (active)	–	inactive	16.6 µM (active)	–	–	–	–	16.6 µM (active)	–
CCCCC[C@H](O)C=C[C@H]1[C@H](O)CC(=O)[C@H]1CC=CCCCC(=O)O	inactive	–	16.6 µM (active)	–	inactive	inactive	20.9 µM (active)	16.6 µM (active)	20.9 µM (active)	inactive	–	–	–	–	–	0.0148 µM (active)	18.7 µM (active)	–
